Experimental data as given in the supplement of paper PMC3342239.
Counter-ions that a name gives are not always drawn.

Test system: Saccharomyces cerevisiae
Assay: fraction of cells in G1 phase (DNA content, flow cytometry); higher = more cells with unreplicated DNA (G1 delay)
Conditions: temperature: 30 C; YPD; JTY2953 pdr5 snq2 (sensitized); drug added to: cultures diluted from stationary phase; 6-7 h
How it was run: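 S. cerevisiae in YPD at 30°C was dosed with library drugs, using a final 20 µg/ml for sensitized JTY2953 diluted 1∶200 from overnight and fixed at 6–7 h, or dosing dividing JTY2953 (fixed at 6 h) and BY4741 (fixed at 4.33 h). Ethanol-fixed, SYTOX Green-stained cells were read by flow cytometry (10,000 events). The G1 fraction is taken as the Dean-Jett-Fox G1 peak area divided by the G1 and G2/M areas combined.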

Structure (SMILES)	fraction of cells in G1 phase
C#C[C@]1(O)CC[C@H]2[C@@H]3CCC4=CC(=O)CC[C@@H]4[C@H]3CC[C@@]21CC [Levonorgestrel] (64.009 µM)	0.509
CN(C)CCOC(c1ccccc1)c1ccccc1 [Diphenhydramine HCl] (78.3199 µM)	0.446
O=NN(CCCl)C(=O)NC1CCCCC1 [Lomustine] (85.5799 µM)	0.451
Cn1ccnc1S [Methimazole] (175.178 µM)	0.473
NC(=O)N1c2ccccc2C=Cc2ccccc21 [Carbamazepine] (84.6469 µM)	0.483
Nc1ccc(S(=O)(=O)Nc2ncccn2)cc1 [Sulfadiazine] (79.9102 µM)	0.521
COc1cc(CNC(=O)CCCC/C=C/C(C)C)ccc1O [Capsaicin] (65.4834 µM)	0.556
C1COC(NC(C2CC2)C2CC2)=N1 [Rilmenidine hemifumarate] (110.956 µM)	0.483
O=C(O)c1cc(/N=N/c2ccc(S(=O)(=O)Nc3ccccn3)cc2)ccc1O [Sulfasalazine] (50.2008 µM)	0.517
O=P(O)(O)C(O)(Cc1cccnc1)P(=O)(O)O [Risedronic acid] (70.6425 µM)	0.463
Clc1ccccc1CN1CCc2sccc2C1 [Ticlopidine HCl] (75.8175 µM)	0.505
c1ccc([C@H]2CN3CCSC3=N2)cc1 [Levamisole HCl] (97.8973 µM)	0.488
CC(C)(Oc1ccc(CCNC(=O)c2ccc(Cl)cc2)cc1)C(=O)O [Bezafibrate] (55.2748 µM)	0.517
CN(C)/N=N/c1[nH]cnc1C(N)=O [Dacarbazine] (109.778 µM)	0.47
CCC1=C[C@@H]2CN(C1)Cc1c([nH]c3ccccc13)[C@@](C(=O)OC)(c1cc3c(cc1OC)N(C)[C@H]1[C@@](O)(C(=O)OC)[C@H](OC(C)=O)[C@]4(CC)C=CCN5CC[C@]31[C@@H]54)C2 [Vinorelbine] (25.6755 µM)	0.481
Cc1c(Cl)cccc1Nc1ccccc1C(=O)O [Tolfenamic acid] (76.4204 µM)	0.53
C[C@H]1[C@H](OC(=O)CCC(=O)O)O[C@@H]2O[C@@]3(C)CC[C@H]4[C@H](C)CC[C@@H]1[C@@]24OO3 [Artesunate] (52.025 µM)	0.556
O=C(O)c1cn(C2CC2)c2cc(N3CCNCC3)c(F)cc2c1=O [Ciprofloxacin] (60.3592 µM)	0.461
CN(C)CCC(c1ccc(Cl)cc1)c1ccccn1 (stereo not given) [Chlorpheniramine maleate] (72.7812 µM)	0.452
Cc1cnc(C(=O)NCCc2ccc(S(=O)(=O)NC(=O)NC3CCCCC3)cc2)cn1 [Glipizide] (44.8889 µM)	0.577

Structure (SMILES)	fraction of cells in G1 phase
CC[C@]1(O)C[C@H]2CN(CCc3c([nH]c4ccccc34)[C@@](C(=O)OC)(c3cc4c(cc3OC)N(C=O)[C@H]3[C@@](O)(C(=O)OC)[C@H](OC(C)=O)[C@]5(CC)C=CCN6CC[C@]43[C@@H]65)C2)C1 [Vincristine sulfate] (24.243 µM)	0.481
CC(C)NNC(=O)c1ccncc1 [Iproniazid] (111.593 µM)	0.47
c1cnc(N2CCN(Cc3ccc4c(c3)OCO4)CC2)nc1 [Piribedil HCl] (67.0359 µM)	0.532
Cc1ccc(-c2ncc(Cl)cc2-c2ccc(S(C)(=O)=O)cc2)cn1 [Etoricoxib] (55.7337 µM)	0.511
C[C@@H]1CCC[C@H](C)N1NC(=O)c1ccc(Cl)c(S(N)(=O)=O)c1 [Clopamide] (57.8284 µM)	0.525
CNS(=O)(=O)Cc1ccc2[nH]cc(CCN(C)C)c2c1 [Sumatriptan Succinate] (48.368 µM)	0.457
Oc1ccc(C2CNCCc3c2cc(O)c(O)c3Cl)cc1 (stereo not given) [Fenoldopam mesylate] (65.41 µM)	0.533
O=c1[nH]c(=O)n(C2CCCO2)cc1F (stereo not given) [Ftorafur] (99.9146 µM)	0.512
N[C@@H](Cc1cc(I)c(Oc2cc(I)c(O)c(I)c2)c(I)c1)C(=O)O (25.7441 µM)	0.486
Cc1ccc(C(=O)c2cc(O)c(O)c([N+](=O)[O-])c2)cc1 [Tolcapone] (73.1937 µM)	0.522
C[C@]12CC[C@@H]3c4ccc(O)cc4CC[C@H]3[C@@H]1CC[C@@H]2O [Estradiol] (73.4239 µM)	0.58
CCOC(=O)[C@H](CCc1ccccc1)N[C@@H](C)C(=O)N1[C@H](C(=O)O)C[C@@H]2CCC[C@@H]21 [Ramipril] (48.0167 µM)	0.482
CC[C@]1(O)C[C@@H]2CN(CCc3c([nH]c4ccccc34)[C@@](C(=O)OC)(c3cc4c(cc3OC)N(C)[C@H]3[C@@](O)(C(=O)OC)[C@H](OC(C)=O)[C@]5(CC)C=CCN6CC[C@]43[C@@H]65)C2)C1 [Vinblastine sulfate] (21.9998 µM)	0.495
O=c1[nH]cnc2c1ncn2[C@H]1CC[C@@H](CO)O1 [Didanosine] (84.6625 µM)	0.514
COc1ccc(C(=O)NCc2ccc(OCCN(C)C)cc2)cc1OC [Itopride HCl] (55.7972 µM)	0.501
CC1CNc2c(cccc2S(=O)(=O)N[C@@H](CCCNC(=N)N)C(=O)N2CC[C@@H](C)C[C@@H]2C(=O)O)C1 (stereo not given in full) [Argatroban] (39.3202 µM)	0.487
COc1ccc2[nH]c([S+]([O-])Cc3ncc(C)c(OC)c3C)nc2c1 (stereo not given) [Omeprazole] (57.9 µM)	0.486
CCCCCN(CCCCC)C(=O)C(CCC(=O)O)NC(=O)c1ccc(Cl)c(Cl)c1 (stereo not given) [Lorglumide] (43.5334 µM)	0.482
CN(CCOc1ccc(CC2SC(=O)NC2=O)cc1)c1ccccn1 (stereo not given) [Rosiglitazone maleate] (42.2386 µM)	0.574
C=C[C@H]1CN2CC[C@H]1C[C@H]2[C@H](O)c1ccnc2ccc(OC)cc12 [Quinine] (55.417 µM)	0.5

Structure (SMILES)	fraction of cells in G1 phase
COc1ccc(C[C@H](N)C(=O)N[C@H]2[C@@H](O)[C@H](n3cnc4c(N(C)C)ncnc43)O[C@@H]2CO)cc1 [Puromycin 2HCl] (36.7377 µM)	0.5
CCOC(=O)C1=C[C@]2(CC)CCCN3CCc4c(n1c1ccccc41)[C@@H]32 [Vinpocetine] (57.0671 µM)	0.439
O=C(O)c1cc(=O)c2c(OCC(O)COc3cccc4oc(C(=O)O)cc(=O)c34)cccc2o1 [Disodium cromoglycate] (39.0365 µM)	0.529
NC(=O)c1ncn([C@@H]2O[C@H](CO)[C@@H](O)[C@H]2O)n1 [Ribavirin] (81.8972 µM)	0.481
Cc1ccc(/C(=C\CN2CCCC2)c2ccccn2)cc1 [Trans-triprolidine HCl] (71.8389 µM)	0.521
Cc1ccc(S(=O)(=O)NC(=O)NN2CC3CCCC3C2)cc1 (stereo not given) [Gliclazide] (61.8397 µM)	0.51
CC1(C)S[C@@H]2[C@H](NC(=O)[C@H](N)c3ccc(O)cc3)C(=O)N2[C@H]1C(=O)O [Amoxicillin] (54.7345 µM)	0.457
COc1cc(-c2ccc(=O)[nH]n2)ccc1OC(F)F [Zardaverine] (74.5651 µM)	0.566
C=C1CC[C@H](O)C/C1=C/C=C1\CCC[C@]2(C)[C@@H]([C@H](C)CCCC(C)(C)O)CC[C@@H]12 [Calcifediol] (49.9188 µM)	0.545
CN(Cc1ccc(C(C)(C)C)cc1)Cc1cccc2ccccc12 [Butenafine] (62.9964 µM)	0.405
Cc1cc(C(C)(C)C)c(O)c(C)c1CC1=NCCN1 [Oxymetazoline HCl] (76.8101 µM)	0.511
CC(C(=O)O)c1ccc2c(c1)Cc1cccnc1O2 (stereo not given) [Pranoprofen] (78.3466 µM)	0.479
CCCCN1C[C@H](O)[C@@H](O)[C@H](O)[C@H]1CO [Miglustat] (91.2063 µM)	0.456
CCN(CC)CCNC(=O)c1ccc(N)cc1 [Procainamide] (73.5835 µM)	0.494
NC(=O)OCC(COC(N)=O)c1ccccc1 [Felbamate] (83.9631 µM)	0.505
Cc1cnc(NC(=O)C2=C(O)c3ccccc3S(=O)(=O)N2C)s1 [Meloxicam] (56.9143 µM)	0.501
NCCCC[C@H](N[C@@H](CCc1ccccc1)C(=O)O)C(=O)N1CCC[C@H]1C(=O)O [Lisinopril] (49.322 µM)	0.502
CCN[C@H]1C[C@H](C)S(=O)(=O)c2sc(S(N)(=O)=O)cc21 [Dorzolamide] (61.6443 µM)	0.499
COCCOC(=O)C1=C(C)NC(C)=C(C(=O)OC(C)C)C1c1cccc([N+](=O)[O-])c1 (stereo not given) [Nimodipine] (47.7954 µM)	0.521
Nc1nc2c(ncn2COCCO)c(=O)[nH]1 [Acycloguanosine] (88.8066 µM)	0.472
